Source: PubChem BioAssay (National Center for Advancing Translational Sciences (NCATS))
TDP1 cell CPT: growth inhibition of DT40 Tdp1-/-;hTDP1 cells with camptothecin (screen for TDP1 inhibitors). chicken DT40 Tdp1-/-;hTDP1 cells + 20 nM CPT, ATP luminescence, 48 h. Potency, µM (top dose mostly 46.2 µM), without a hit: at the highest dose activity change, negative = growth inhibition, hits mostly inhibitors. actives 12% (n = 420,000). AID 686979; further: nearly all actives have a fitted effect of over 55% in size
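Chicken DT40 Tdp1-/- cells stably complemented with human TDP1 were seeded at 400 cells/well in medium containing 20 nM camptothecin, exposed to pin-transferred compounds, and grown at 37 °C for at least 48 hr. Viability was read as ATP luminescence.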
RORgamma inh: ROR gamma (mouse) transcription inhibition; P51450; actives 5.4% (n = 310,000); Potency, µM (doses to about 53.6 µM), for the others: top-dose activity change, negative = inhibition, actives largely listed as inhibitors; Drosophila S2 Gal4-RORgamma UAS-luciferase reporter, 20 h; further: nearly all actives have a fitted effect of over 60% in size
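Drosophila Schneider cells stably carrying a metallothionein-driven Gal4 DBD–ROR gamma fusion and a UAS-Photinus luciferase reporter were exposed to compound for 1 hr, then induced with copper sulfate (700 uM final) for 20 hr at ambient temperature before luminescence reading.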
12-LOX inh: ALOX12 (human) lipoxygenase inhibition; purified 12hLO, xylenol orange hydroperoxide absorbance; Potency, µM (highest dose often 108 µM), for the others: at the top dose activity change, negative = inhibition, hits mostly inhibitors; actives 1.1% (n = 580,000); P18054
Target sequence (P18054 whole entry, looked up): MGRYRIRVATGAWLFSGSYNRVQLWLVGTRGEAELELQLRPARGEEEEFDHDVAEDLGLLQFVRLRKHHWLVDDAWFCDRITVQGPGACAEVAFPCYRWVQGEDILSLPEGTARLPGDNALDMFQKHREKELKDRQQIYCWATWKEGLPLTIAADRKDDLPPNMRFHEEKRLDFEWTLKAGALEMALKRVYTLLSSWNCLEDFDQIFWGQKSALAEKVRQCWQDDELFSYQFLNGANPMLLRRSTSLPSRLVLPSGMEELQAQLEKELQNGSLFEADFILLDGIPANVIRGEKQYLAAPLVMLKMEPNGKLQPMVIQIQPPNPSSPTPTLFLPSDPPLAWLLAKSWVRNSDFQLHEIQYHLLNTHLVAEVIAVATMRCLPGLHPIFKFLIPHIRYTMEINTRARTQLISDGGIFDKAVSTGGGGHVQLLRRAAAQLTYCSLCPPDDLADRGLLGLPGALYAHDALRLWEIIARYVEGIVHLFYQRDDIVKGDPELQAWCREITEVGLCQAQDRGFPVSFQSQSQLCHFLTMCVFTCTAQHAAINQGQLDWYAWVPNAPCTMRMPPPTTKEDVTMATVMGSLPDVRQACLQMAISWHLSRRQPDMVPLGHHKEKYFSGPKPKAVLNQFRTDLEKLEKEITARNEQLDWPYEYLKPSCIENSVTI
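Purified human 12hLO at 150 nM in 25 mM Hepes, 0.01% Triton X-100, pH 7.0, preincubated 15 min at room temperature with compound. Reaction started with 40 uM arachidonic acid, 30 min at room temperature. Hydroperoxide measured by Fe-xylenol orange, 573/405 nm absorbance ratio.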
DT40 TDP1 no CPT: qHTS for Inhibitors of human tyrosyl-DNA phosphodiesterase 1 (TDP1): qHTS in cells in absence of CPT | Potency, µM (highest dose often 46.2 µM), for the others: top-dose activity change, negative = growth inhibition, most hits filed as inhibitors | actives 15% (n = 420,000) | DT40 Tdp1-/- hTDP1 cells, no CPT, ATP luminescence, 48 h; further: nearly all actives have a fitted effect of over 55% in size
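Chicken DT40 Tdp1-/- cells complemented with human TDP1, screened without camptothecin (DMSO vehicle only), 400 cells/well. Compounds pin-transferred, cells incubated at 37 °C for at least 48 hr. Growth read as ATP-dependent luminescence (CellTiter-Glo, 30 min at RT).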
ELG1 repair inh: inhibitors of ELG1-dependent DNA repair in HEK293T cells; HEK293T ELG1-luciferase reporter, luminescence, 16 h; DNA damage induced by 5-fluorouridine; Potency, µM (doses to about 46.1 µM), for the others: top-dose activity change, negative = inhibition, hits mostly inhibitors; actives 2.3% (n = 330,000); further: nearly all actives have a fitted effect of over 55% in size
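Quantitative HTS, concentration-response format. 2,000 cells/well co-treated with 5-fluorouridine and compound, 16 hr in 5% CO2 at 37 °C; ONE-Glo luminescence read after 30 min.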
Gal4-VP16 FLuc: Gal4-VP16 reporter inhibition counter-screen; Drosophila S2 Gal4-VP16 UAS-luciferase, luminescence, 20 h; Potency, µM (doses to about 53.6 µM), for inactives: at the highest dose activity, negative = inhibition, most hits filed as inhibitors; actives 3.5% (n = 310,000); AID 2546;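 further: Gal4-VP16 expression switched on by copper sulfate through the metallothionein promoter; nearly all actives have a fitted effect of over 50% in size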
An asterisk follows results filed as active. A selection: hits, their analogues and other compounds. The true share with any hit is near 15%. The call rests on the fitted dose curve; in most records, active means well fitted curve in the direction sought with a large enough effect; inconclusive means small, poorly fitted or top-dose-only effect, or another doubt; inactive means no such curve, though single readings can be large; an effect the other way counts as inactive or inconclusive. On the % scale 0 is the no-effect control and ±100 the full control effect; potency means the concentration at half of the fitted maximal effect.

CCCCCCCCN1C(=O)[C@H](CC(=O)NCC23CC4CC(CC(C4)C2)C3)C[C@@]2(C(=O)OCC)CCC=C12 was read as TDP1 cell CPT -88%, 12-LOX inh inconclusive and DT40 TDP1 no CPT 16µM*.
For COc1cc(C2c3[nH]c4ccccc4c3C[C@H]3C(=O)N(CCO)CC(=O)N23)cc(OC)c1OC (some centres undefined) the results were TDP1 cell CPT inconclusive, RORgamma inh -2%, 12-LOX inh 6%, DT40 TDP1 no CPT 21µM*, ELG1 repair inh -11% and Gal4-VP16 FLuc -3%.
Cc1cc(C)nc(NCCCc2ccccc2)n1 was read as TDP1 cell CPT -21%, RORgamma inh 2%, 12-LOX inh -6%, DT40 TDP1 no CPT -1%, ELG1 repair inh 7% and Gal4-VP16 FLuc 8%.
`NC(COCc1ccccc1)c1csc(NC(=O)Nc2cccc(C(F)(F)F)c2)n1` (centres undefined) gave TDP1 cell CPT 21µM*, 12-LOX inh inconclusive and DT40 TDP1 no CPT inconclusive.
For CCN1CCN(Cc2cccc(Oc3ccccc3)c2)CC1 the results were TDP1 cell CPT -15%, RORgamma inh -32%, 12-LOX inh -61%, DT40 TDP1 no CPT -15%, ELG1 repair inh -3% and Gal4-VP16 FLuc 1%.
`Cc1cc(Br)cn2c(Cc3ccsc3)c(-c3ccc(Cl)cc3)nc12` gave TDP1 cell CPT 15µM* and DT40 TDP1 no CPT 18µM*.
`COCCCNC(=O)C1CCN(c2nnc(-n3cccc3CNc3ccc(C)cc3)s2)CC1` gave TDP1 cell CPT -9%, 12-LOX inh -16% and DT40 TDP1 no CPT -8%.
Cc1ccc2oc(-c3cccc(NC(=O)c4ccc(N5CCC(C)CC5)c([N+](=O)[O-])c4)c3)nc2c1 was read as TDP1 cell CPT 18µM*, 12-LOX inh inconclusive and DT40 TDP1 no CPT 7.3µM*.
`CN(C)Cc1nc2c(c(=O)[nH]1)C(C)(C)Cc1ccccc1-2` gave TDP1 cell CPT -3%, RORgamma inh inconclusive, 12-LOX inh 33%, DT40 TDP1 no CPT 11%, ELG1 repair inh -1% and Gal4-VP16 FLuc inconclusive.
C=C1C(=O)OC2C1C(OC(=O)C(C)=CC)CC(=C)C1C(O)C3OC3(C)C21O (centres undefined) was read as TDP1 cell CPT 15µM*, 12-LOX inh 13% and DT40 TDP1 no CPT 15µM*.
COc1ccc(OC)c(C2=NS(=O)(=O)N(C)C(C(=O)Nc3ccc(C(C)=O)cc3)=C2)c1 was read as TDP1 cell CPT 18µM*, RORgamma inh inconclusive, 12-LOX inh -21%, DT40 TDP1 no CPT 15µM*, ELG1 repair inh inconclusive and Gal4-VP16 FLuc inconclusive.
Screening CCN(C(=O)CN1C(=O)NC2(CCc3ccccc32)C1=O)C1CCCCC1 (centres undefined) returned TDP1 cell CPT -24%, 12-LOX inh 0%, DT40 TDP1 no CPT -17% and ELG1 repair inh 3%.
Screening CCOC(=O)c1c(CN2CCN(Cc3ccccc3)CC2)n(C)c2cc(Br)c(OC)cc12 returned TDP1 cell CPT inconclusive, RORgamma inh -4%, 12-LOX inh -16%, DT40 TDP1 no CPT 16µM*, ELG1 repair inh -5% and Gal4-VP16 FLuc 5%.
`Cc1c(Cl)cccc1N1CC(c2nc3ccccc3n2C(C)C)CC1=O` (centres undefined) gave 12-LOX inh -16%.
For Cc1ccc2[nH]c(C(=O)O)c(NC(=O)CN3CCN(c4cccc(C)c4C)CC3)c2c1 the results were TDP1 cell CPT inconclusive, RORgamma inh inconclusive, 12-LOX inh 0%, DT40 TDP1 no CPT 23µM*, ELG1 repair inh -5% and Gal4-VP16 FLuc 0%.
O=C(NC1CCCCC1)[C@@H]1C[C@@H](O)CN1C1CCN(C(=O)c2cc(F)ccc2F)CC1 was read as 12-LOX inh 30%.
